# Source: PubChem
# In the library only some 7.9% were active in any assay of this set; here they are far more common.
# KB-3-1 cytotox – kills parental KB-3-1 adenocarcinoma cells | KB-3-1 viability, CellTiter-Glo ATP luminescence, 72 h | Potency, µM (highest dose often 46.1 µM), actives largely listed as cytotoxic | 1.4% of 400,000 active | AID 1347075; further: nearly all actives have a fitted effect of over 60% in size
#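 Parental KB-3-1 viability, qHTS format: 72 h compound exposure, 37 °C; CellTiter-Glo; media-only wells and DMSO plates as controls; concentration-effect fits on corrected data.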
# KB-V1 cytotox – KB-V1 MDR subline cytotoxicity | Potency, µM (series often up to 46.1 µM), hits mostly cytotoxic | 3.4% of 400,000 active | KB-V1 MDR cells viability, CellTiter-Glo, 72 h; further: nearly all actives have a fitted effect of over 60% in size
#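 Drug-selected KB-V1 cells, grown in DMEM lacking phenol red with 10% FBS, receive compound titrations; after three days at 37 degrees C, surviving cell ATP is quantified by CellTiter-Glo luminescence and responses normalized and curve-fitted.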
# HT1080 IDH1KD tx – HT-1080 IDH1 knockdown cell toxicity (counter line) | 2% of 360,000 active | Potency, µM (top dose mostly 46.1 µM), usual class: cytotoxic | HT-1080 IDH1 knockdown viability, ATP luminescence, 48 h
#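 CellTiter-Glo luminescence after 48 h compound exposure at 37 degrees C of IDH1-knockdown HT-1080 cells in 5% FBS RPMI. %Activity scaled between DMSO wells and cell-free media wells, with curves fitted and assigned curve classes.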
# HT1080NT lethal – kills 2HG-producing HT-1080-NT fibrosarcoma cells; 1.6% of 360,000 active; HT-1080-NT fibrosarcoma viability, CellTiter-Glo ATP luminescence, 48 h; Potency, µM (highest dose often 46.1 µM), usual class: cytotoxic; AID 686970;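 further: NT is the 2HG producing partner of a matched IDH1 knockdown line; nearly all actives have a fitted effect of over 55% in size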
#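 Compounds were tested in concentration-response format on HT-1080-NT cells for 48 hours at 37 degrees C. Cell viability came from CellTiter-Glo luminescence; curves were classified by r2, response magnitude and activity.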
# MCF10A rerep – DNA re-replication induction in MCF 10a cells; MCF 10A DNA re-replication, Hoechst nuclear intensity, 48 h; Potency, µM (top dose mostly 46.1 µM), hits mostly activators; 2.9% of 350,000 active; further: nearly all actives have a fitted effect of over 50% in size
# SW480 rereplic – inducers of DNA re-replication in SW480 colon cancer cells; SW480 DNA re-replication, Hoechst DNA content imaging, 48 h; Potency, µM (top dose mostly 46.1 µM), hits mostly activators; 1.8% of 340,000 active; further: nearly all actives have a fitted effect of over 55% in size
#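 DNA re-replication was detected as more nuclei of elevated Hoechst intensity after 48 hr exposure to compound (23 nL pinned per well of 250 cells).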
# A number is an active result; 0 = inactive; ? = inconclusive; - = no result given; ! = not confirmed by another sample; [ ] = dose if it differs, or a comment. The call rests on the fitted dose curve; in most records, active means well fitted curve in the direction sought with a large enough effect; inconclusive means small, poorly fitted or top-dose-only effect, or another doubt; inactive means no such curve, though single readings can be large; an effect the other way counts as inactive or inconclusive.
SMILES,KB-3-1 cytotox,KB-V1 cytotox,HT1080 IDH1KD tx,HT1080NT lethal,MCF10A rerep,SW480 rereplic
CN(C)CCCN(C(=O)CCc1ccccc1)c1nc2ccc(Cl)cc2s1,?,23µM,16µM,23µM,?,0
CC(C)CC(=O)NC(=S)Nc1nc(-c2cccc3ccccc23)cs1,?,?,?,0,?,?
Cc1ccc(C2(CCNS(=O)(=O)c3ccc(C)cc3)CCOC(C(C)C)C2)cc1 (stereo not given),?,3.7µM,0,0,?,0
Cc1cccc(C(=O)Nc2sc(C(=O)N3CCCC3)c(C)c2C#N)c1,0,0,0,0,0,0
CC12CCC(C(=O)NCc3ccc4c(c3)OCO4)(CC1=O)C2(C)C (stereo not given),0,0,0,0,0,0
Cc1csc(NC(=O)CSc2nnc(-c3ccccc3)o2)n1,0,?,0,0,?,0
CC(=O)Nc1ccc(SCC(=O)NNC(=O)CN(C)S(=O)(=O)c2ccc(C)cc2)cc1,0,0,0,0,0,5.2µM
Cc1cc(C(=O)CSc2n[nH]c(N)n2)c(C)n1-c1ccc(F)cc1,?,16µM,0,?,0,0
COc1ccc(C(CCNCc2ccccc2)c2ccc(F)cc2)cc1 (stereo not given),?,18µM,16µM,?,0,-
O=C(c1n[nH]c(=O)c2ccccc12)N1CCN(c2ccccc2)CC1,0,0,?,0,0,0[9.22 µM]
CCOC(=O)C1CCCN(CC(=O)N(C)c2c(N)n(Cc3ccccc3)c(=O)[nH]c2=O)C1 (stereo not given),0,0,0,0,0,0
Cc1cc(C)c(NC(=O)CSc2nnc(Cc3cccn3C)n2-c2ccc(F)cc2)c(C)c1,0,23.1µM,0,0,0,0
NC(=O)C1CCN(C(=O)C2CCC(=O)N(Cc3ccc(Cl)cc3)C2)CC1 (stereo not given),0,0,0,0,0,0
CC(=O)NC(=S)Nc1ccc(NC(=O)COc2ccc(Cl)cc2Cl)cc1,0,0,?,?,0,0
CCN(CC)S(=O)(=O)c1ccc(O)c(NS(=O)(=O)c2ccccc2F)c1,0,0,0,0,0,0
O=C(Nc1cccc(Cl)c1N1CCCC1)c1ccc(Br)o1,0,?,0,0,?,0
Cc1noc(C)c1C(=O)Nc1sc(C)c(-c2ccccc2)c1C#N,13µM,4.1µM,0,0,0,0
COc1ccc(C2CC(c3ccccc3)=NN2C(=O)CN2CCN(Cc3ccccc3)CC2)cc1 (stereo not given),?,23µM,0,0,0[9.22 µM],0
CCOc1ccc(S(=O)(=O)Nc2ccc(C(=O)NCC(c3ccco3)N(C)C)cc2)cc1 (stereo not given),0,0,0,0,0,0
CN(C)S(=O)(=O)c1ccc2c(c1)nc(CCC(=O)Nc1ccc3c(c1)OCO3)n2C,0,0,0,0,0,0
C=C(C)COc1ccc(-c2nc(N)nc(C(F)(F)F)c2-c2ccc(OC)cc2)c(O)c1,0,0,?,?,2.59µM,20.6µM
N#CC1=C(N)Oc2c(ccc3cccnc23)C1c1cccnc1 (stereo not given),?,?,8.2µM,7.3µM,8.2µM,2.6µM
Cc1ccc(S(=O)(=O)N2CCC(=O)N(CCOCc3ccc(C(F)(F)F)cc3)CC2)cc1,0,?,0,0,0,0
CCCCCCCN1C(Nc2ccccc2)=NC[C@@H]1CC(C)C,?,?,0,0,0,?
CCOc1ccc2c(c1)C(C)=CC(C)(C)N2C(=O)Nc1ccccc1F,0,0,0,0,?,0
SMILES,KB-3-1 cytotox,KB-V1 cytotox,HT1080 IDH1KD tx,HT1080NT lethal,MCF10A rerep,SW480 rereplic
CCc1nnc(NC(=O)c2nc(S(=O)(=O)Cc3cccc(C)c3)ncc2Cl)s1,20.6µM,?,10.3µM,23.1µM,?,5.8µM
O=C(CSc1nnc(-c2cccnc2)o1)Nc1cccc(F)c1,0,0,0,0,0,3.26µM
CC1CCCCN1C(=O)CCS(=O)(=O)c1cc2c(cc1Cl)NC(=O)CO2 (stereo not given),0,0,0,0,0,0
CC(C)CCNC(=O)C(c1ccco1)N(CC1CCCO1)C(=O)Cn1nnc2ccccc21 (stereo not given),0,0,0,0,0,0[9.22 µM]
CC(=O)N[C@@H](Cc1c[nH]c2ccccc12)C(=O)OCc1ccc(C#N)cc1,0,0,0,0,?,?
CCC1CCCCN1S(=O)(=O)c1ccc(N2CCCCS2(=O)=O)cc1 (stereo not given),0,0,-,-,-,-
COc1ccc(-c2ccccc2NC(=O)C2CCCN(Cc3ccco3)C2)cc1 (stereo not given),0,?,0,0,0,0
O=C(NCc1ccccc1)c1ccc(CN2CCOCC2)cc1,0,0,0,0,0,0
Cc1ccc(NC(=O)c2oc3ccc(S(=O)(=O)N4CCCCCC4)cc3c2C)cc1Cl,0,0,-,-,-,-
COc1ccc2nc3cc(Cl)ccc3c(Nc3ccc(O)c(CN4CCN(C)CC4)c3)c2c1,?,?,16µM,?,0,?
FC(F)(F)c1ccccc1-n1c(-c2cnccn2)n[nH]c1=S,0,0,0,0,0,0
c1ccc(-c2nnnn2-c2ccccc2)cc1,0,0,0,0,0,?
O=C(CN1C(=O)c2cccc3cccc1c23)Nc1ccccc1C(=O)NCc1ccco1,0,?,0,0,21µM,0
O=[N+]([O-])c1ccc(N2CCOCC2)c(S(=O)(=O)N2CCOCC2)c1,0,0,0,0,0,0
N#Cc1c(Nc2ccc(Cl)cc2)s[nH]c1=O,0,0,?,0,18µM,?
COC(=O)c1cccc(NS(=O)(=O)c2ccc(OC)cc2)c1C,8.2µM,9.2µM,0[9.24 µM],12µM,5.8µM,?
Cc1ccc(-c2ccccc2NC(=O)CS(=O)CC(=O)Nc2ccc(C)c(Cl)c2)o1 (stereo not given),0,0,23.1µM,0,25.9µM,?
CO/N=C(/CS(=O)c1ccc(Br)cc1)c1ccc(OC)cc1 (stereo not given),0,?,0,0,0,?
Cc1cc(NC(=O)CCS(=O)(=O)c2nc(-c3ccccc3)cc(C(F)(F)F)n2)no1,?,0,0[9.24 µM],?,5.2µM,?
CCCCCc1cc(=O)oc2c(C(CCN3CCCC3)c3cc(OC)c(OC)c(OC)c3)c(OC)cc(OC)c12 (stereo not given),?,0,?,?,?,?
CCCN(CC(=O)Nc1ccc(F)c(F)c1F)CC(=O)Nc1c(Cl)cccc1Cl,0,18µM,0,0,?,?
Cc1cc(C)c(NC(=O)CN2CCN(S(=O)(=O)c3ccc4c(c3)OCCO4)CC2)c(C)c1,0,0,0,0,-,-
COc1ccc(NC(=O)c2nc[nH]c2C(=O)Nc2ccccc2C)cc1,5.8µM,?,?,?,?,18µM
COc1cccc(N2C(=O)CSC23C(=O)N(Cc2ccccc2F)c2ccccc23)c1 (stereo not given),0,?,-,-,-,-
C=CCn1cc(/C=C/c2cc[n+](C)cc2)c2ccccc21,4.11µM,0,?,?,?,?
CCCNC1=C(N(C(C)=O)c2cccc(F)c2)C(=O)c2ccccc2C1=O,1.3µM,?,4.6µM,8.2µM,0.73µM,5.8µM
